Records with an inconclusive call do not appear. A number with no mark means an inactive call. Calls of active or inactive are those of the source. Calls follow the shape of the dose curve; as a rule, active = well fitted inhibition curve with a large enough effect; inconclusive = small, poorly fitted or top-dose-only effect; inactive = no such curve, though single readings can be large or run the other way.
test system: Zika virus NS2B-NS3 protease (linked construct); experiment: Primary screen NINDS Rhodamine qHTS for Zika virus inhibitors (AID 1347160); details: purified NS2B-NS3 protease, Rhodamine110 substrate fluorescence; series mostly up to 33.1 µM; activity change, negative = inhibition: at the top concentration; also: nearly all actives have a fitted effect of over 55% in size
Procedure, shortened: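 Aprotinin served as in-plate control. Conditions: 25 nM linked NS2B-NS3, pH 8.0 Tris buffer, titrated compounds, 15 min preincubation and 15 min reaction with 1.5 microM Rhod110 substrate at room temperature.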
% is scaled to controls: 0 for no effect and ±100 for the full control effect.

Row | Compound | activity change, negative = inhibition | outcome
1 | Cc1nnc(-c2sc(NC(=O)[C@H](C(C)C)n3c(=O)[nH]c4ccccc4c3=O)nc2C)o1 | 11.2% [at 57.1 µM] | –
2 | N#CN1CCC[C@@H](n2nc(-c3ccc(Oc4ccc(F)cc4F)cc3)c(C(N)=O)c2N)C1 | 20.6% [at 57.1 µM] | –
3 | Cc1ccccc1N1CCN(S(=O)(=O)C[C@]23CC[C@H](C[C@@H]2NC(=O)[C@@H](N)CCS(C)(=O)=O)C3(C)C)CC1 | – | inactive
4 | C=CC(C)(O)C1CC2C3(C)CCCC(C)(C)C3C(O)C(O)C2(C)O1 (stereo not given) | – | inactive [at 33.1 µM]
5 | Cc1ccc(Cl)cc1N(CC(=O)Nc1c(F)cccc1F)S(C)(=O)=O | 9.12% [at 57.1 µM] | –
6 | COc1c2c(c(C)c3c1C(=O)OC3)OC1(C)CC(O)C34OC(O)(CCC3(C)C1C2)OC4(C)C (stereo not given) | 8.12% | –
7 | C=C[C@H]1[C@H](O[C@@H]2O[C@H](CO)[C@@H](O)[C@H](O)[C@H]2O)OC=C(C(=O)OC)[C@H]1CC=O | 4.11% | –
8 | COC(=O)C1=COC(OC2OC(CO)C(O)C(O)C2O)C2C(COC(=O)/C=C/c3ccc(O)cc3)C(O)C(O)C12 (stereo not given) | -21.3% | –
9 | CCC(=O)N1CCc2cc(OC)c(O)cc2C1 | -6.32% [at 57.1 µM] | –
10 | C[C@@H]1O[C@@H](OC(=O)Cc2ccccc2)[C@H](O)[C@H](O)[C@H]1O | – | inactive
11 | N[C@@H](CC(=O)Nc1ccc(Oc2cc(F)c(F)cc2Br)cc1)C(=O)O | -10.7% [at 57.1 µM] | –
12 | CC(=O)OC12CC(C)C(O)C1/C=C(/COC1OC(CO)C(O)C(O)C1O)CCC1C(/C=C(\C)C2=O)C1(C)C (stereo not given) | -14.6% | –
13 | COC(=O)C1C(c2ccc(O)cc2)C(C(=O)O)C1c1ccc(O)cc1 (stereo not given) | 17.1% | –
14 | C=C1CCC2C(C)(C(=O)OC)CCCC2(C)C1CCC1=CCOC1=O (stereo not given) | 4.74% | –
15 | CC12CC(O)C(O)C=C1c1cc(O)cc(O)c1C(=O)O2 (stereo not given) | -6.08% [at 57.1 µM] | –
16 | CC1(C)CC[C@]2(C(=O)O)CC[C@]3(C)C(=CCC4[C@@]5(C)C[C@@H](O)[C@H](O)[C@](C)(CO)C5CC[C@]43C)[C@@H]2[C@@H]1O (stereo not given in full) | -3.98% | –
17 | CC[C@H]1OC(=O)[C@H](C)[C@@H](O[C@H]2C[C@@](C)(OC)[C@@H](O)[C@H](C)O2)C(C)[C@@H](O[C@@H]2O[C@H](C)C[C@H](N(C)C)[C@H]2O)[C@](C)(O)C[C@@H](C)CN(C)[C@H](C)[C@@H](O)[C@]1(C)O (stereo not given in full) | – | inactive
18 | C/C=C/C=C/C(O)=C1/C(=O)[C@]2(C)C3/C(=C(O)/C=C/C=C/C)C(=O)C4(C)C1[C@]1(C)O[C@@]4(O)[C@@]3(C)O[C@@]12O | – | inactive [at 33.1 µM]
19 | CC(C)=CCc1c(O)cc2oc3cc(C)cc(O)c3c2c1C | – | inactive
20 | CO[C@@H]1[C@]2(O)C(=O)N3/C=C\C(C)(C)c4[nH]c5ccccc5c4/C=C\3C(=O)N2[C@]23[C@H](CO)C(C)(C)N2c2ccccc2[C@]13O | – | inactive [at 33.1 µM]
21 | COC(=O)C1=CO[C@@H](O[C@@H]2O[C@H](CO)[C@@H](O)[C@H](O)[C@H]2O)[C@H]2[C@@H]1C=C[C@]21C=C([C@H](C)OC(=O)/C=C/c2ccc(O[C@@H]3O[C@H](CO)[C@@H](O)[C@H](O)[C@H]3O)cc2)C(=O)O1 | – | inactive [at 15.1 µM]
22 | C=C1C(OC(C)=O)CCC2(C)CCC(C(C)(C)O)CC12 (stereo not given) | -0.508% [at 57.1 µM] | –
23 | O=C(O)/C=C/c1ccc2occc2c1O[C@@H]1O[C@H](CO)[C@@H](O)[C@H](O)[C@H]1O | 6.93% | –
24 | C[C@@H]1O[C@@H](O[C@H]2[C@H](Oc3cc(O)c(C(=O)CCc4ccc(O)cc4)c(O)c3)O[C@H](CO)[C@@H](O)[C@@H]2O)[C@H](O)[C@H](O)[C@H]1O | 7.29% [at 57.1 µM] | –
25 | COC(=O)C1=CO[C@@H](O[C@@H]2O[C@H](CO)[C@@H](O)[C@H](O)[C@H]2O)/C(=C\CO)[C@@H]1CC(=O)OCCc1ccc(O)cc1 | 18.7% | –
